Composite z-score data for 36 compounds are collected here from PubChem BioAssay.

In the first assay the target is Carbonic anhydrase 2 (Homo sapiens) (UniProt P00918). Nature of the assay: compounds binding carbonic anhydrase 2 – biochemical, small-molecule microarray, Alexa647-labelled CAII, profiling panel (AID 1122). Particulars: CAII-A647 binding fluorescence, higher = more signal.
Regarding `COc1cc(CO)cc(I)c1O[C@H]1C=C(C(=O)NCCO)C[C@@H](N(CCN2CCOCC2)C(=O)C2CCCO2)[C@@H]1O` (some centres not stated), the composite z-score is -0.107.
`O=C(c1ccccc1)N1Cc2ccccc2C[C@@]2(N=C(c3ccc(OCCCO)cc3)O[C@H]2c2ccccc2)C1=O` displayed a composite z-score of 0.588.
`COCCCNC(=O)[C@@]1(Cc2ccccc2I)c2ccccc2C(=O)N(Cc2ccccc2OC)[C@H]1c1ccc(CO)cc1` returned a composite z-score of 0.542.
`CN(C)C(=O)[C@]1(CCS(=O)(=O)c2ccccc2)N=C(c2ccc(OCCCO)cc2)O[C@@H]1c1ccccc1CN=[N+]=[N-]`: the composite z-score turned out to be 0.73.
Compound `C=CCC(OC(C)=O)[C@@H]1[C@@H](N(Cc2ccc(-c3ccccc3)cc2)C(=O)Cc2ccc(OC)cc2)c2cc(OCCCO)ccc2N1C(=O)c1ccc2ccccc2c1` (some centres not stated) yielded a composite z-score of 0.269.
`COc1cccc(C)c1NC(=O)O[C@H]1[C@H](OC(=O)Nc2ccccc2)[C@@H](OC(=O)Nc2ccccc2)[C@@H](OC)O[C@@H]1CO` came in with a composite z-score of 0.461.

Test system in a further assay: not listed separately
Nature of the assay: COS7 lysate on small-molecule microarray, probe aHis, 635 nm (AID 1123).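 Note: z-score combines 667nm fluorescence intensity with signal-to-noise per printed compound spot.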 Particulars: COS7 cell lysate, fluorescence, higher = more signal.
`COC(=O)[C@@]1(Cc2ccc(OC)cc2)[C@@H]2[C@@H](CC(=O)[C@H]2CC(=O)C(=O)N(C)C)CN1C(=O)c1ccccc1` had a composite z-score of 3.17.
For `COC(=O)C(CC#Cc1ccc2c(c1)[C@]1(C(=O)N2)[C@H](C(=O)N2CCCCCCC2)[C@H]2C(=O)O[C@H](c3ccccc3)[C@H](c3ccccc3)N2[C@@H]1c1ccc(OCCO)cc1)C(=O)OC`, the composite z-score is 5.47.
`COc1ccc(CCNC(=O)[C@@]2(c3ccc([N+](=O)[O-])cc3)CC(=O)N(C3CCCCC3)[C@@H]2c2ccc(CO)cc2I)cc1` showed a composite z-score of 1.52.
The same measure, in the same setting: next, `COc1c(C)cc(-c2cc3c(c(CCc4ccccc4)n2)[Si](C(C)C)(C(C)C)O[C@H]3c2ccccc2)cc1C`: 0.463.
On to `CCCCC(=C=CC[C@@H](O)c1ccccc1OCCO)C[C@@H](O)c1ccccn1`, for which the composite z-score was 0.522.
`[N-]=[N+]=NCc1ccccc1C[C@]1(C(=O)N2CCCCC2)COC(c2ccc(OCCCO)cc2)=N1` displayed a composite z-score of 1.58.
`COc1cccc(C)c1NC(=O)O[C@H]1[C@H](OC(=O)Nc2ccccc2-c2ccccc2)[C@@H](OC(=O)Nc2ccccc2-c2ccccc2)[C@@H](OC)O[C@@H]1CO` yielded a composite z-score of 1.44.
The compound `O=C1C2C=CC(C(O)c3ccccn3)N(Nc3ccc([N+](=O)[O-])cc3)C2C(=O)N1c1ccccc1` (configuration not stated) returned a composite z-score of 0.438.
Consider `CCOC(=O)C1=C[C@@H](C(C)(C)C)N(S(=O)(=O)c2ccc(C)cc2)[C@H]1c1ccc(OC)cc1`, for which the composite z-score stood at 1.8.
As for `O=C1NC(=O)C2C1C=CC(C(O)C(c1ccccc1)c1ccccc1)N2Nc1ccccn1` (configuration not stated), the composite z-score is 0.899.
Turning to `CCCCCCc1nc(-c2ccc(OC)nc2)c(C)c2c1[Si](C(C)C)(C(C)C)OC2`, the composite z-score was -0.039.
The same measure, in the same setting: the value for `CC(C)Cc1ccc(CN2CC[C@@H](NC(=O)c3ccccc3)C2)cc1` was -0.0414; that for `COCCOC(=O)N1C(=O)[C@@]2(c3cc(C#CC4=CCCCC4)ccc31)[C@H](c1ccc(O)cc1)N1[C@H](c3ccccc3)[C@H](c3ccccc3)OC(=O)[C@H]1[C@@H]2C(=O)N1CCc2cc(OC)c(OC)cc2C1` was 2.29.
Still for that read-out and setting: next, `Cc1ccc(S(=O)(=O)N2[C@@H](c3ccccc3)C(C(=O)O)=CC[C@H]2c2ccc(F)cc2)cc1`: 3.31; `COc1ccc([Si](C)(C)[C@H]2[C@H](CC(=O)N3CCC[C@H]3CO)O[C@@]3(C(=O)N(Cc4cccc(N5CCCCC5=O)c4)c4ccccc43)[C@@H]2C)cc1`: 1.83.
With `[N-]=[N+]=Nc1ccccc1C[C@@]1(C(=O)NCc2ccccc2)N=C(c2ccc(OCCCO)cc2)O[C@@H]1c1ccccc1`, the composite z-score was 1.99.
With `[N-]=[N+]=NCc1ccccc1[C@H]1OC(c2ccc(OCCCO)cc2)=N[C@@]1(CCS(=O)(=O)c1ccccc1)C(=O)O`, the composite z-score is 2.12.
`CCOC(=O)C[C@H]1[C@H](OC(=O)c2cc3ccccc3oc2=O)[C@@H](NC(=O)Cc2ccc(OC)cc2)c2cc(OCCCO)ccc2N1C(=O)Cc1ccc(OC)cc1` came in with a composite z-score of 0.638.
Still for that read-out and setting: the value for `C=C(C(=O)CC[C@@H](OC(=O)c1ccccc1-c1ccccc1C(=O)O)c1cccc(OCCO)c1)C(C)C` was 0.139; that for `COC(=O)[C@@]1(Cc2ccc(F)cc2)[C@@H]2C(=CC(=O)[C@H]2CC(=O)C(=O)N2CCCC2)CN1C(=O)c1ccccc1` was 3.14; that for `CC(C)(C)OC(=O)CC[C@]1(C(N)=O)N=C(c2ccc(OCCCO)cc2)O[C@H]1c1ccccc1N=[N+]=[N-]` was 1.61.
In turn, `COc1ccc([Si](C)(C)[C@@H]2[C@@H](CC(=O)N3CCC[C@H]3CO)O[C@]3(C(=O)N(Cc4cccc(N5C(=O)c6cccc7cccc5c67)c4)c4ccccc43)[C@H]2C)cc1` had a composite z-score of 0.386.
Take `COC(=O)C(CC#Cc1ccc2c(c1)[C@]1(C(=O)N2)[C@H](c2ccccc2OCCO)N2[C@H](c3ccccc3)[C@H](c3ccccc3)OC(=O)[C@H]2[C@@H]1C(=O)N1CCN(c2ncccn2)CC1)C(=O)OC`: the composite z-score came out at 1.18.
Still for that read-out and setting: next, `COc1ccc(C(=O)Nc2ccc(CN3C(=O)[C@]4(O[C@H](CC(=O)N(CCO)Cc5ccccc5)[C@@H]([Si](C)(C)c5ccc(OC)cc5)[C@@H]4C)c4ccccc43)cc2)cc1`: 1.58; `COCCOC(=O)N1C(=O)[C@@]2(c3cc(C#CCCO)ccc31)[C@H](c1ccc(O)cc1)N1[C@H](c3ccccc3)[C@H](c3ccccc3)OC(=O)[C@H]1[C@@H]2C(=O)NC[C@H](O)c1ccccc1`: 1.89; `COc1ccc(NN2C(C(O)c3ccccc3)C=CC3C(=O)N(C4CCCCC4)C(=O)C32)cc1` (configuration not stated): 2.67.
Take `COc1ccc([Si](C)(C)[C@H]2[C@H](CC(=O)N(CCO)Cc3ccccc3)O[C@@]3(C(=O)N(Cc4ccc(N5C(=O)c6cccc7cccc5c67)cc4)c4ccccc43)[C@@H]2C)cc1`: the composite z-score turned out to be 1.52.
Take `COc1ccc([Si](C)(C)[C@H]2[C@H](CC(=O)N3CCC[C@H]3CO)O[C@@]3(C(=O)N(C)c4c(Br)cc(C)cc43)[C@@H]2C)cc1`: the composite z-score was found to be 2.52.
The same measure, in the same setting: the value for `COCCOC(=O)N1C(=O)[C@@]2(c3cc(C#CCCO)ccc31)[C@H](C(=O)N1CCN(c3ncccn3)CC1)[C@H]1C(=O)O[C@H](c3ccccc3)[C@H](c3ccccc3)N1[C@@H]2c1ccc(OCCO)cc1` was 2.13; that for `COc1ccc([Si](C)(C)[C@H]2[C@H](CCO)O[C@@]3(C(=O)N(Cc4ccccc4)c4ccc(NC(=O)[C@H](C)O)cc43)[C@@H]2C)cc1` was 2.28; that for `COc1cc(CO)cc(I)c1O[C@H]1C=C(C(=O)NCCO)C[C@@H](N(CCN2CCOCC2)C(=O)C2CCCO2)[C@@H]1O` (some centres not stated) was -0.61.
The same measure, in the same setting: the value for `O=C(c1ccccc1)N1Cc2ccccc2C[C@@]2(N=C(c3ccc(OCCCO)cc3)O[C@H]2c2ccccc2)C1=O` was 2.43; that for `COCCCNC(=O)[C@@]1(Cc2ccccc2I)c2ccccc2C(=O)N(Cc2ccccc2OC)[C@H]1c1ccc(CO)cc1` was 2.31.
Turning to `CN(C)C(=O)[C@]1(CCS(=O)(=O)c2ccccc2)N=C(c2ccc(OCCCO)cc2)O[C@@H]1c1ccccc1CN=[N+]=[N-]`, the composite z-score turned out to be 2.78.
Regarding `C=CCC(OC(C)=O)[C@@H]1[C@@H](N(Cc2ccc(-c3ccccc3)cc2)C(=O)Cc2ccc(OC)cc2)c2cc(OCCCO)ccc2N1C(=O)c1ccc2ccccc2c1` (some centres not stated), the composite z-score worked out at 0.198.
On to `COc1cccc(C)c1NC(=O)O[C@H]1[C@H](OC(=O)Nc2ccccc2)[C@@H](OC(=O)Nc2ccccc2)[C@@H](OC)O[C@@H]1CO`, for which the composite z-score was 2.66.
